PubChem BioAssay (EPA / NIEHS)
Where “and” joins values, the source holds several entries; their conditions need not be identical. Equal entries are not always repeated. Some compounds were tested as several samples or in several runs, with calls that do not always agree. Calls of active or inactive are those of the source. Rule for the calls: active = hit-call score of the fitted dose curve at least 0.9, where 1 is the maximum; inactive = score below 0.9.

Tests used:
Settings in all cases: primary human HUVEC with PBMC; actives raise or lower the signal
[1] = read-out: Interleukin-1 alpha (IL1a), IL1A (gene 3552); experiment: BSK_LPS_IL1a: BioMAP Diversity Plus: LPS Assay for Interleukin-1 alpha (IL1a) Biomarker Activity (AID 2283080)
How it was run: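 Human umbilical vein endothelial cells co-cultured with PBMC and stimulated with LPS; IL-1a measured by ELISA 24 h after dosing. Bidirectional fitting against DMSO; cytotoxicity checked by SRB staining in parallel cultures.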

[2] = read-out: Monocyte Chemoattractant Protein-1 (MCP1), CCL2 (gene 6347); experiment: BSK_LPS_MCP1: BioMAP Diversity Plus: LPS Assay for Monocyte Chemoattractant Protein-1 (MCP1) Biomarker Activity (AID 2283081);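 for AC50: secreted MCP-1 protein quantified by ELISA in culture supernatant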
How it was run: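 Human umbilical vein endothelial cells co-cultured with PBMC, LPS-stimulated; secreted MCP-1 measured by ELISA 24 h after compound addition. Bidirectional curve fitting against DMSO baseline; SRB total-protein staining in parallel cultures for cytotoxicity.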

[3] = BSK_LPS_PGE2: BioMAP Diversity Plus: LPS Assay for Prostaglandin E2 (PGE2) Biomarker Activity (AID 2283082);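 for AC50: secreted prostaglandin E2 measured by ELISA in LPS-stimulated co-culture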
How it was run: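 HUVEC plus human PBMC co-culture stimulated with LPS; secreted PGE2 quantified by ELISA 24 h after chemical dosing. Activity fitted bidirectionally against DMSO baseline; parallel SRB staining (0.1% SRB after 10% TCA fixation, 560 nm) flags overt cytotoxicity.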

[4] = read-out: Macrophage colony-stimulating factor (MCSF), CSF1 (gene 1435); experiment: BSK_LPS_MCSF: BioMAP Diversity Plus: LPS Assay for Macrophage colony-stimulating factor (MCSF) Biomarker Activity (AID 2283083)
How it was run: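 HUVEC–PBMC co-culture, M-CSF measured by ELISA 24 h after chemical dosing. Fitted in both directions relative to DMSO as negative control; overt cytotoxicity assessed by SRB total-protein staining in parallel cultures.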

[5] = read-out: Tissue Factor, F3 (gene 2152); experiment: BSK_LPS_TissueFactor: BioMAP Diversity Plus: LPS Assay for Tissue Factor Biomarker Activity (AID 2283084)
How it was run: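 Human umbilical vein endothelial cells co-cultured with PBMC were dosed with compound. Cell-surface CD142 was measured by ELISA 24 h later. Activity was fitted bidirectionally against DMSO, with SRB total-protein staining in parallel cultures for cytotoxicity.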

[6] = read-out: Tumor necrosis factor (Homo sapiens) (UniProt P01375); experiment: BSK_LPS_TNFa: BioMAP Diversity Plus: LPS Assay for Tumour Necrosis Factor alpha (TNFa) Biomarker Activity (AID 2283085);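 for AC50: TNFa protein level quantified by ELISA in the co-culture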
How it was run: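 Human umbilical vein endothelial cells co-cultured with PBMC and stimulated with LPS. TNFa was measured by ELISA 24 h after chemical dosing, fitted bidirectionally relative to DMSO.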

[7] = read-out: Vascular cell adhesion molecule 1 (VCAM1), VCAM1 (gene 7412); experiment: BSK_LPS_VCAM1: BioMAP Diversity Plus: LPS Assay for Vascular cell adhesion molecule 1 (VCAM1) Biomarker Activity (AID 2283086)
How it was run: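 Human umbilical vein endothelial cells co-cultured with PBMC and stimulated with LPS; VCAM-1 measured by ELISA 24 h after dosing. Bidirectional curve fitting against DMSO baseline; cytotoxicity tracked in parallel by SRB total-protein staining.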

CD38, CD38 (gene 952) = experiment: BSK_SAg_CD38: BioMAP Diversity Plus: SAg Assay for CD38 Biomarker Activity (AID 2283087)
How it was run: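 Human HUVEC plus PBMC co-culture stimulated with superantigen; CD38 measured by ELISA 24 h after chemical dosing. Fluorescence read-out, bidirectional fit against DMSO; cytotoxicity tracked in parallel by SRB and Alamar Blue.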

CD40, CD40 (gene 958) = experiment: BSK_SAg_CD40: BioMAP Diversity Plus: SAg Assay for CD40 Biomarker Activity (AID 2283088)
How it was run: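 HUVEC plus PBMC co-culture, superantigen-activated, with CD40 read by ELISA 24 h after dosing. Curves fitted in both directions against DMSO. Overt cytotoxicity checked by parallel SRB total-protein staining.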

CD69, CD69 (gene 969) = experiment: BSK_SAg_CD69: BioMAP Diversity Plus: SAg Assay for CD69 Biomarker Activity (AID 2283089)
How it was run: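 Values derive from bidirectional fitting relative to DMSO vehicle. Cells: umbilical vein endothelium plus peripheral blood mononuclear cells, treated 24 h before fluorescent ELISA for CD69.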

Measured: AC50

Sequence of Tumor necrosis factor (Homo sapiens) (P01375 whole entry, looked up): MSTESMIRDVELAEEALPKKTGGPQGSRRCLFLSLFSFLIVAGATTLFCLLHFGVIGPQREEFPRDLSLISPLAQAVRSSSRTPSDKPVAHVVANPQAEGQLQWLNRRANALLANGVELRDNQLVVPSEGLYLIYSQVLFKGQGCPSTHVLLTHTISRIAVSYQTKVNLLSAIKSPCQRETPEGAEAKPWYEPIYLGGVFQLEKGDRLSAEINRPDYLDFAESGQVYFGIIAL

CCCCCC1=CCCC1=O
inactive: [1] | [2] | [3] | [4] | [5] | [6] | CD38, CD38 (gene 952) | CD40, CD40 (gene 958) | CD69, CD69 (gene 969)
active: [7] 24 µM

CCOC(=O)/C=C\C(=O)OCC
inactive: [1] | [2] | [3] | [4] | [5] | [6] | [7] | CD38, CD38 (gene 952) | CD40, CD40 (gene 958) | CD69, CD69 (gene 969)

Oc1ccc(/C=C/c2cc(O)cc(O)c2)cc1
inactive: [1] | [4] | [5] | [6] | [7] | CD38, CD38 (gene 952) | CD40, CD40 (gene 958) | CD69, CD69 (gene 969)
active: [2] 20 µM | [3] 2.5 µM

CCCCCCCCCCCC(=O)N(C)CC(=O)O
inactive: [1] | [2] | [4] | [5] | [6] | [7] | CD38, CD38 (gene 952) | CD40, CD40 (gene 958) | CD69, CD69 (gene 969)
active: [4] 5.86 µM

C[N+](C)(C)CCCNS(=O)(=O)C(F)(F)C(F)(F)C(F)(F)C(F)(F)C(F)(F)C(F)(F)C(F)(F)C(F)(F)F
active: [1] 13.2 µM and 30 µM | [2] 36.4 µM | [4] 46.7 µM and 52.8 µM | [5] 14.1 µM | [6] 41 µM and 28.3 µM | [7] 45 µM and 49.6 µM | CD40, CD40 (gene 958) 30 µM
inactive: [2] | [5] | CD38, CD38 (gene 952) | CD40, CD40 (gene 958) | CD69, CD69 (gene 969)

CC(c1cc(C(C)(C)C)cc(C(C)(C)C)c1O)c1cc(C(C)(C)C)cc(C(C)(C)C)c1O
inactive: [1] | [2] | [3] | [4] | [5] | [6] | [7] | CD38, CD38 (gene 952) | CD40, CD40 (gene 958) | CD69, CD69 (gene 969)

c1ccc2c(c1)[nH]c1ccccc12
inactive: [1] | [2] | [3] | [4] | [5] | [6] | [7] | CD38, CD38 (gene 952) | CD40, CD40 (gene 958) | CD69, CD69 (gene 969)
